{"source": "PubChem BioAssay AID2069", "about": "(Sanford-Burnham Center for Chemical Genomics, 2009)", "note": "Screen size: about 1,200 compounds; about 210 (18%) were called active. These entries were drawn from the full list. A number with no mark means an inactive call. Cut-off read from the data, not from the text of the source: active = inhibition above about 30%; inactive = the rest."}
{"experiment": "fluorescence readout artefact check – biochemical, HTRF, uHTS, artefact control for SUMOylation inhibitor project, confirmation (AID 2069)", "conditions": "HTRF interference counterscreen, at 35 µM, hits give high values"}
{"smiles": "COc1ccc(C2=NN(C(=O)c3cccs3)C(c3ccccc3O)C2)cc1", "note": "(stereo not drawn)", "inhibition": "8.65%"}
{"smiles": "Cc1nn(CC(=O)Nc2ccc(C(=O)N(C)C)cc2)c(=O)c2ccccc12", "inhibition": "-0.95%"}
{"smiles": "Oc1ccc(N=Cc2c(O)ccc3ccccc23)cc1", "inhibition": "10.2%"}
{"smiles": "O=C(CNc1cccc2ccccc12)c1ccc([N+](=O)[O-])cc1", "inhibition": "-2.7%"}
{"smiles": "O=C(Cn1c2ccccc2c(=O)c2ccccc21)N/N=C/c1cc([N+](=O)[O-])ccc1N1CCCCCC1", "inhibition": "10.9%"}
{"smiles": "O=C1c2nc3cc(-c4ccco4)[nH]n3c(=O)c2CN1C1CCCCC1", "inhibition": "29.8%"}
{"smiles": "Nc1nc(-c2ccco2)c(-c2ccco2)s1", "inhibition": "-13.2%"}
{"smiles": "S=c1[nH]nc(-c2cc(-c3ccccc3)n[nH]2)n1/N=C/c1cccc(Cl)c1", "inhibition": "-8.55%"}
{"smiles": "Cc1ccc(-n2nc(C)c3c2OC(N)=C(C#N)C3c2ccc(C)o2)cc1", "note": "(stereo not drawn)", "inhibition": "-11.4%"}
{"smiles": "O=C1C(NS(=O)(=O)c2cccs2)=C(N2CCN(c3cccc(C(F)(F)F)c3)CC2)C(=O)c2ccccc21", "inhibition": "-7.25%"}
{"smiles": "Cc1ccccc1N=Cc1cc2c(cc1[N+](=O)[O-])OCO2", "inhibition": "-2.65%"}
{"smiles": "CNS(=O)(=O)c1ccc2nc(NC(=O)/C=C/c3ccco3)sc2c1", "inhibition": "25.6%"}
{"smiles": "N=c1c(S(=O)(=O)c2ccccc2)cc2c(=O)n3ccccc3nc2n1Cc1ccco1", "inhibition": "14.8%"}
{"smiles": "Cc1cccn2cc(-c3ccc(S(=O)(=O)N4CCOCC4)cc3)nc12", "inhibition": "40.8% (active)"}
{"smiles": "Oc1ccc(NC(=S)Nc2ccc(O)cc2)cc1", "inhibition": "19.6%"}
{"smiles": "Fc1ccc(-c2nc3cnccn3c2NC2CCCC2)cc1", "inhibition": "57.9% (active)"}
{"smiles": "S=C(Nc1ccc2nc(-c3ccccn3)c(-c3ccccn3)nc2c1)N1CCOCC1", "inhibition": "10.8%"}
{"smiles": "CCOC(=O)c1c(-c2ccccc2)oc2ccc(OC(C)C(=O)O)cc12", "note": "(stereo not drawn)", "inhibition": "58.6% (active)"}
{"smiles": "Cc1ccc(S(=O)(=O)NNC(=O)Nc2cccc3ccccc23)cc1", "inhibition": "4.05%"}
{"smiles": "Oc1ccc(Br)cc1CNc1cccc2cccnc12", "inhibition": "-17.6%"}
{"smiles": "CN(C)c1ccc(NC(=O)c2sc(SCC(=O)Nc3ccc(Br)cc3)nc2N)cc1", "inhibition": "8.25%"}
{"smiles": "CN(CCO)c1nc(N)c2c(N)nc3c(c2c1C#N)CC(=O)N3C1CCCC1", "inhibition": "43.9% (active)"}
{"smiles": "N=C1S/C(=C\\c2ccc(O)cc2)C(=O)N1c1ccc(F)cc1", "inhibition": "14.8%"}
{"smiles": "Cc1ccccc1-c1nc2cc(N)ccc2o1", "inhibition": "46.2% (active)"}
{"smiles": "O=C(NC1(O)C(=O)c2ccccc2C1=O)c1ccc(C(F)(F)F)cc1", "inhibition": "56.5% (active)"}
{"smiles": "COc1ccccc1NC(=O)c1sc2ncn(CC(=O)Nc3ccccc3)c(=O)c2c1C", "inhibition": "4.35%"}
{"smiles": "O=C1OC(Nc2ccc3ncccc3c2)c2ccccc21", "note": "(stereo not drawn)", "inhibition": "24%"}
{"smiles": "S=c1[nH]nc(-c2cc(-c3ccccc3)n[nH]2)n1/N=C/c1c(Cl)cccc1Cl", "inhibition": "6.95%"}
{"smiles": "COc1ccc(CC2=C(O)c3ccccc3C(=O)C2=O)cc1", "inhibition": "-7.05%"}
{"smiles": "COc1cc(C2c3c(oc4ccccc4c3=O)C(=O)N2c2nccs2)ccc1O", "note": "(stereo not drawn)", "inhibition": "7.95%"}
{"smiles": "COc1cc([N+](=O)[O-])cc(/C=N/NC(=O)CC#N)c1O", "inhibition": "21.6%"}
{"smiles": "NC(=O)CC(NC(=O)Cc1ccc(Br)cc1)c1ccc(N2CCC(Br)CC2)c([N+](=O)[O-])c1", "note": "(stereo not drawn)", "inhibition": "4.65%"}
{"smiles": "CCOCCCN1CN(Cc2ccco2)CNC1=S", "inhibition": "39.1% (active)"}
{"smiles": "COc1ccc(CNC(=O)c2c(N)n(CCCN3CCOCC3)c3nc4ccccc4nc23)cc1", "inhibition": "17.5%"}
{"smiles": "CC1CCN(CCCn2c(=S)[nH]c3ccc(N4CCOCC4)cc3c2=O)CC1", "inhibition": "52.3% (active)"}
{"smiles": "CCOc1cc(CNc2ccc(N3CCN(C(C)=O)CC3)cc2)cc(Br)c1OC", "inhibition": "-8.4%"}
{"smiles": "Cn1c(C(=O)N2COCC2(C)C)cc2c(=O)n3ccccc3nc21", "inhibition": "55.8% (active)"}
{"smiles": "Nc1ccc2oc(-c3cccs3)nc2c1", "inhibition": "37.1% (active)"}
{"smiles": "CN1C(=O)c2cccc3c(S(=O)(=O)NCc4ccco4)ccc1c23", "inhibition": "11.9%"}
{"smiles": "CCCCCC(=O)Nc1ccc(-c2cn3cccnc3n2)cc1", "inhibition": "49.3% (active)"}
{"smiles": "CCC(C)n1c(NC(=O)c2ccccc2)c(C#N)c2nc3ccccc3nc21", "note": "(stereo not drawn)", "inhibition": "11.8%"}
{"smiles": "Cc1cccc(NC(=S)Nc2cccc3ccccc23)c1", "inhibition": "-3.85%"}
{"smiles": "O=C(O)c1cc(Cl)c(Cl)cc1C(=O)Nc1cccc2ncccc12", "inhibition": "2.4%"}
{"smiles": "Nc1c(C(=O)Nc2ccccc2)sc2nc(-c3ccco3)ccc12", "inhibition": "50.1% (active)"}
{"smiles": "COc1ccccc1Oc1c(C)oc2c(CN3CCN(C)CC3)c(O)ccc2c1=O", "inhibition": "30.4% (active)"}
{"smiles": "CCCN(C(=O)c1cc2c(s1)CCC2)c1c(N)n(Cc2ccccc2)c(=O)[nH]c1=O", "inhibition": "-3.9%"}
{"smiles": "NC(=O)CC(NC(=O)Cc1ccc(Br)cc1)c1ccc(NCCOc2ccccc2)c([N+](=O)[O-])c1", "note": "(stereo not drawn)", "inhibition": "7.3%"}
{"smiles": "CCc1nn(CC(=O)NC(C)CCc2ccccc2)c(=O)c2cc3cc(F)ccc3n12", "note": "(stereo not drawn)", "inhibition": "16.4%"}
{"smiles": "O=C(Nc1ccc(Br)cc1)c1ccc(N2C(=O)C3CC=C(Cl)CC3C2=O)cc1", "note": "(stereo not drawn)", "inhibition": "-0.95%"}
{"smiles": "O=C(O)/C=C/C(=O)Nc1ccc(O)cc1", "inhibition": "-0.1%"}
{"smiles": "CCCCC[C@H](O)/C=C/[C@@H]1[C@@H](C/C=C\\CCCC(=O)OC)[C@@H](O)C[C@H]1O", "inhibition": "23.6%"}
{"smiles": "COc1ccc(N2C(=O)[C@@H]3[C@H](C2=O)[C@H]2c4ccccc4C=CN2[C@@H]3C(C)=O)cc1", "inhibition": "9.4%"}
{"smiles": "COc1ccc2nc(NC(=O)CCc3ccc(OC)c(OC)c3)sc2c1", "inhibition": "10.8%"}
{"smiles": "COc1ccc2c(c1)-c1nc(/N=C/c3cccc(OC)c3O)sc1CC2", "inhibition": "1.05%"}
{"smiles": "O=C(Nc1ccccc1O)c1cc(S(=O)(=O)N2CCOCC2)c(Cl)cc1Cl", "inhibition": "10.6%"}
{"smiles": "Cc1ccc(S(=O)(=O)C(C#N)c2nc3ccccc3nc2N2CCCC2)cc1", "note": "(stereo not drawn)", "inhibition": "-7.1%"}
{"smiles": "Cc1ccccc1N=Cc1cccc(O)c1O", "inhibition": "-6.55%"}
{"smiles": "O=C(/C=C/c1ccco1)NC(=S)NNC(=O)c1ccco1", "inhibition": "-18.9%"}
{"smiles": "COc1ccccc1CCNC(=O)CSc1ccc(-c2ccco2)nn1", "inhibition": "14.2%"}
{"smiles": "O=C(Cc1cccc2ccccc12)NN1C(=O)/C(=C\\c2cccnc2)SC1=S", "inhibition": "-7.8%"}
{"smiles": "COc1ccc2c(c1)Cc1sc(NC(=O)c3ccccc3)nc1-2", "inhibition": "13.9%"}
{"smiles": "O=[N+]([O-])c1ccccc1/C=C/C=N/n1c(-c2cc(-c3ccccc3)n[nH]2)n[nH]c1=S", "inhibition": "-4%"}
{"smiles": "COc1ccc(/C=C2/SC(=S)N(c3ccc(S(=O)(=O)Nc4nccs4)cc3)C2=O)cc1", "inhibition": "-18%"}
{"smiles": "Nc1ccc2nn(-c3cccc4ccccc34)nc2c1", "inhibition": "64.5% (active)"}
{"smiles": "Cc1ccccc1S(=O)(=O)Nc1nc2ccccc2nc1N1CCc2ccccc2C1", "inhibition": "-3.1%"}
{"smiles": "Cc1ccc(Nc2nc(=O)c3cc([N+](=O)[O-])ccc3s2)cc1", "inhibition": "5.9%"}
{"smiles": "COc1cc(/C=N/NC(=O)c2ccccc2O)ccc1OCC(=O)Nc1ccccc1", "inhibition": "15.4%"}
{"smiles": "Fc1cccc(Cl)c1C1Nc2cccc3cccc(c23)N1", "inhibition": "-14.8%"}
{"smiles": "CC1=NN(c2ccccc2)C(=O)/C1=C/c1cccs1", "inhibition": "-3.6%"}
{"smiles": "Oc1cccc(C=Nc2cccc3ccccc23)c1O", "inhibition": "8.55%"}
{"smiles": "Cc1ccc(N/N=C2\\CC(=O)c3ccccc32)cc1Cl", "inhibition": "-12%"}
{"smiles": "Cc1ccc(S(=O)(=O)C(C#N)c2nc3ccccc3nc2N2CC(C)OC(C)C2)cc1C", "note": "(stereo not drawn)", "inhibition": "4.8%"}
{"smiles": "Cc1cc(C)c(S(=O)(=O)NCC23C=CC(O2)C2C(=O)N(c4ccccc4)C(=O)C23)c(C)c1", "note": "(stereo not drawn)", "inhibition": "-17.5%"}
{"smiles": "COc1cc2c(cc1OC)-c1cc3ccc4c(c3c[n+]1CC2)OCO4", "inhibition": "24.4%"}
{"smiles": "O=C1C=C(N2CCOCC2)c2ccccc2C1=O", "inhibition": "51.9% (active)"}
{"smiles": "S=c1[nH]nc(-c2cc(-c3ccccc3)n[nH]2)n1/N=C/c1ccc(Br)s1", "inhibition": "-6.25%"}
{"smiles": "N=c1c(S(=O)(=O)c2ccc(Br)cc2)cc2c(=O)n3ccccc3nc2n1Cc1ccco1", "inhibition": "-13.2%"}
{"smiles": "N#Cc1c(-c2cccc(Br)c2)cc(-c2ccco2)[nH]c1=O", "inhibition": "31.6% (active)"}
{"smiles": "Cn1c(CNc2ccc(O)cc2)nc2ccccc21", "inhibition": "-19.7%"}
{"smiles": "CCn1c2ccccc2c2c3ncc4cccn4c3ccc21", "inhibition": "31.1% (active)"}
{"smiles": "COc1ccc(OC)c(-n2c(-c3cc(-c4ccco4)[nH]n3)n[nH]c2=S)c1", "inhibition": "7.95%"}
{"smiles": "CCOc1ccc(NC(=S)Nc2cccc3ccccc23)cc1", "inhibition": "-13.5%"}
{"smiles": "Cc1cc2n(n1)SC(Nc1cccc3ccccc13)N2", "note": "(stereo not drawn)", "inhibition": "-6.45%"}
{"smiles": "CCN(CC)C(=O)COc1ccc2oc(-c3ccco3)cc(=O)c2c1", "inhibition": "43.6% (active)"}
{"smiles": "Cc1ccc2nsnc2c1NC(=O)c1ccc(-c2cc(Cl)ccc2Cl)o1", "inhibition": "20.6%"}
{"smiles": "CCOC(=O)c1sc(NC(=O)c2cccc(S(=O)(=O)N3CCc4ccccc43)c2)c(C#N)c1C", "inhibition": "-22.4%"}
{"smiles": "N=C1S/C(=C\\c2ccco2)C(=O)N1c1ccc2c(c1)OCO2", "inhibition": "12.6%"}
{"smiles": "CCCCn1c(NS(=O)(=O)c2ccccc2)c(S(=O)(=O)c2ccc(C)cc2)c2nc3ccccc3nc21", "inhibition": "16.1%"}
{"smiles": "CCOC(=O)N1CCN(C(=O)c2cccn3c(=O)c4cc(Br)ccc4nc23)CC1", "inhibition": "49.9% (active)"}
{"smiles": "CC1=C(C#N)C(=O)NC(=O)/C1=C\\c1ccc(-c2ccc(C)cc2[N+](=O)[O-])o1", "inhibition": "-1.55%"}
{"smiles": "COc1cccc(-c2[nH]nc3c2C(c2ccsc2)C(C#N)=C(N)O3)c1", "note": "(stereo not drawn)", "inhibition": "-11%"}
{"smiles": "COc1ccc(NC(=O)CN2C(=O)S/C(=C/c3cccn3-c3ccc(C(=O)O)cc3)C2=O)cc1", "inhibition": "8%"}
{"smiles": "O=C(NCc1ccccc1)Nc1cccn(Cc2ccccc2F)c1=O", "inhibition": "-6.7%"}
